This is a sample that favours compounds with a hit; in the whole collection about 2.3% have one here.
POLI inh – qHTS for Inhibitors of Polymerase Iota. Pol iota fluorescent replication assay, 10 min. AID 588590, 2011. hit rate 1% among 390,000. Potency, µM (doses to about 115 µM), hits mostly inhibitors
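Fluorescent replication assay read twice, at 0 min and 10 min after adding 50 nM (final) substrate. Enzyme (10 nM) and compounds were first incubated 15 min at room temperature; enzyme-free buffer wells were negative controls.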
Pol kappa inh-1 – qHTS for Inhibitors of Polymerase Kappa; hit rate 0.53% among 400,000; Potency, µM (titrated, usually from 107 µM), actives largely listed as inhibitors; purified Pol kappa, fluorescent DNA synthesis assay, 10 min
Target sequence (Q9UBT6 whole entry, looked up): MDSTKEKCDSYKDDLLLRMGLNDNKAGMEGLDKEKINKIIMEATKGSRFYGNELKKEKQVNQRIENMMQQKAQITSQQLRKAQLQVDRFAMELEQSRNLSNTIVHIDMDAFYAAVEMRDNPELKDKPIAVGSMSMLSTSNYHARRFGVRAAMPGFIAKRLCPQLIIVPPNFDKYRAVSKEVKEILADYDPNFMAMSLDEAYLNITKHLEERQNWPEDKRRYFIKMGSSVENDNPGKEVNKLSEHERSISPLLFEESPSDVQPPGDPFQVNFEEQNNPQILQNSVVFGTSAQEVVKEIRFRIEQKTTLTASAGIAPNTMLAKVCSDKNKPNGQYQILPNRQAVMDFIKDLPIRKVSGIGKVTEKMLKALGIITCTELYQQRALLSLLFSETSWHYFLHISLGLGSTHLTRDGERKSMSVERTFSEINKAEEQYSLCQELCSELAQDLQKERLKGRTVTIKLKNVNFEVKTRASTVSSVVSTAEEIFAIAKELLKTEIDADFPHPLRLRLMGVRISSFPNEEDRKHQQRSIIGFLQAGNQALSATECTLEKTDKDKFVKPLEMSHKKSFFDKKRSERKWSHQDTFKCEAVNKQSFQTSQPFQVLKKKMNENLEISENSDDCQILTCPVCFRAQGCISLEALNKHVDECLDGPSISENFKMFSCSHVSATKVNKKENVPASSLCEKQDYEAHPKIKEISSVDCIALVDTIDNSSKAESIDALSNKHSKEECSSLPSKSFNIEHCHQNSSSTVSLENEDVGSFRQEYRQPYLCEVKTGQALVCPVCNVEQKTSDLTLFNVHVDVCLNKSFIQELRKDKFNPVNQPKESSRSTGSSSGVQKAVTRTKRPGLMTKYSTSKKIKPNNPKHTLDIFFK
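Kinetic fluorescence readout at 0 and 10 min followed reaction start with substrate at 50 nM final. Beforehand, enzyme (10 nM Pol kappa) stood 15 min with compound at room temperature; buffer-only wells were negative controls.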
Pol beta inh – qHTS Assay for Inhibitors of DNA Polymerase Beta. Pol beta primer extension/strand displacement, fluorescence kinetic. AID 485314, 2010. P06746. hit rate 1.3% among 340,000. Potency, µM (titrated, usually from 114 µM), usual class: inhibitors
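Curves were derived by four-parameter Hill fits of normalized qHTS data. The kinetic fluorescent primer-extension read was taken at 0 and 10 min after 50 nM substrate, following a 15 min room-temperature preincubation of 10 nM enzyme with compounds.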
WRN helicase inh – qHTS for Inhibitors of WRN Helicase. WRN helicase unwinding, fluorescent forked duplex, kinetic. Potency, µM (series often up to 114 µM), actives largely listed as inhibitors. hit rate 0.46% among 360,000. AID 651768, 2012; note: nearly all actives have a fitted effect of over 55% in size
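Primary qHTS, 1536-well format. 20 nM WRN + compound, 15 min RT; start with 100 nM forked fluorophore/quencher duplex, 2 mM ATP (final); kinetic read ex 525/em 598 nm.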
Pol eta inh-1 – qHTS for Inhibitors of Polymerase Eta. recombinant Pol eta, fluorescent DNA replication assay. Potency, µM (titrated, usually from 114 µM), usual class: inhibitors. hit rate 1.2% among 390,000. AID 588591, 2011
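Pol eta at 10 nM preincubated with compounds 15 min at room temperature; reaction started with fluorescent substrate (50 nM final) and read kinetically at 0 and 10 min.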
GALK confirm – Confirmation Assay for Inhibitors of Human Galactokinase (GALK); purified GALK, Kinase-Glo ATP depletion luminescence; hit rate 70% among 150; Potency, µM (titrated, usually from 115 µM), actives largely listed as inhibitors; shares compounds with Pol eta inh-1
Redox cycling – Confirmatory Assay for Inhibitors of Human Galactokinase (GALK): Phenol-HRP redox assay counterscreen; shares compounds with Pol eta inh-1; Phenol red-HRP H2O2 redox cycling, absorbance 600 nm; Potency, µM (titrated, usually from 115 µM), usual class: inhibitors; hit rate 40% among 150; AID 2035, 2009
HEK293 viability – Secondary Assay for Inhibitors of Human Galactokinase (GALK): HEK-293 Cell Viability Assay. shares compounds with Pol eta inh-1. HEK-293 viability, ATP luminescence (CellTiter-Glo), 24/48 h. Potency, µM (titrated, usually from 46.1 µM), most hits filed as inhibitors. hit rate 10% among 170. AID 2547, 2010
Pol kappa inh-2 – qHTS for Inhibitors of Polymerase Kappa: Confirmatory Assay for Cherry-picked Compounds. shares compounds with Pol eta inh-1. purified Pol-kappa, fluorescent strand-displacement substrate. Potency, µM, actives largely listed as inhibitors. hit rate 76% among 920. AID 720501, 2013
Pol eta inh-2 – qHTS for Inhibitors of Polymerase Eta: Confirmatory Assay for Cherry-picked Compounds; Pol eta primer extension, TAMRA/BHQ fluorescence, 10 min; Potency, µM, usual class: inhibitors; shares compounds with Pol eta inh-1; AID 720502, 2013; hit rate 64% among 2,600
Numbers stand for hits; n = inactive; u = inconclusive; x = no result given; [ ] = dose if it differs, or a comment. Calls come from the whole dose curve; as a rule, active = well fitted curve in the direction sought with a large enough effect; inconclusive = small, poorly fitted or top-dose-only effect, or another doubt; inactive = no such curve, though single readings can be large; an effect the other way counts as inactive or inconclusive.

SMILES | POLI inh | Pol kappa inh-1 | Pol beta inh | WRN helicase inh | Pol eta inh-1 | Pol eta inh-2 | others
CO[C@H]1/C=C/O[C@@]2(C)Oc3c(C)c(O)c4c(O)c(c(/C=N\N5CCN(C6CCCC6)CC5)c(O)c4c3C2=O)NC(=O)/C(C)=C\C=C\[C@H](C)[C@H](O)[C@@H](C)[C@@H](O)[C@@H](C)[C@H](OC(C)=O)[C@@H]1C | x | n[19.4 µM] | x | x | x | x
Cn1nc2c(c1C(=O)O)CCCC2 | u | u | u | n | 8.9µM | 27
COC(=O)c1nn(-c2ccc3c(c2)OCO3)cc1O | n | n | n | n | n | x
C=C[C@@H]1[C@@H](C)[C@H](C)C(=O)C([C@H](O)C(C)C)[C@@H]1C (some centres undefined) | n | n | x | x | x | x
COc1ccc(Br)cc1/C=C/C(=O)NC(=S)Nc1ccc(Cl)c(C(=O)O)c1 | n | n | n | n[11.6 µM] | 25µM | x | Pol kappa inh-2=u
CC(=O)c1ccc(S(=O)(=O)Nc2ccc(-c3ccc4nnc(C)n4n3)cc2)cc1 | n | u | 28µM | n[11.6 µM] | 20µM | u
Cc1ccccc1NS(=O)(=O)c1ccc2[nH]cc(C(=O)N3CCCCC3)c(=O)c2c1 | u | n | u | x | 44.7µM | 75.7
CC(=O)Nc1cccc(NC(=O)CSc2ccc(-c3cccnc3)nn2)c1 | 14µM | 89µM | 2.8µM | n | u | x | Pol kappa inh-2=17
CCc1nnc(SCC(=O)N(C)c2ccccc2)c2cc3sccc3n12 | n | n | n | x | n | x
CCCCNC(=O)[C@@H]1CC=C[C@@H]2CCN(Cc3ccc(OC)c(OC)c3)C(=O)[C@@H]21 | n | n | x | x | x | x
COc1ccc(N2CC(C(=O)Nc3nnc(SCC(=O)NCc4ccco4)s3)CC2=O)cc1 (centres undefined) | u | n | u | u | 22µM | u | Pol kappa inh-2=42
Cc1ccc(S(=O)(=O)NCCc2cn3ccsc3n2)cc1 | n | n | u | x | n | x
O=[N+]([O-])c1cc(Br)c(O)c(/C=N/Nc2nnnn2-c2cccc3ccccc23)c1 | n | n | u | u | 71µM | x | GALK confirm=30µM;Redox cycling=n;HEK293 viability=n
CCOC(=O)C1=C(C)NC(=O)NC1c1ccc(-c2ccc(Cl)cc2)o1 (centres undefined) | n | n | n | n | n | x
CN(C)S(=O)(=O)c1ccc(C(=O)NCCSc2c(-c3ccc(Br)cc3)[nH]c3ccccc23)cc1 | n | n | n | x | n | x
Cc1nn(Cc2noc(C(=O)NC3CCC(C)CC3)n2)c(C)c1Br (centres undefined) | n | n | n | n | n | x
CCOCCCNC(=O)c1cc2c(-c3ccc(Cl)cc3)nn(C)c2s1 | n | n | n | n | n | x
Cc1ccc(S(=O)(=O)N2CCCCC2)cc1C(=O)Nc1cccnc1 | 50µM | n | 32µM | n[11.6 µM] | 18µM | 76
COc1cc(-c2cc(=O)c3c(O)c(OC)c(OC)cc3o2)cc(OC)c1O | u | 79µM | 28µM | u | 22µM | 67
CCOc1ccc(NC(=O)Cn2cc(C(=O)c3ccccc3)c(=O)c3cc4c(cc32)OCCO4)cc1 | n | n | n | x | n | x
COc1ccc2cc(-c3nc4ccc(C(=O)O)cc4[nH]3)c(=O)oc2c1 | u | n | u | x | 45µM | u | Pol kappa inh-2=21
Cc1cccc2c1-c1sc(C(=O)N3CCN(c4ccccc4)CC3)cc1CO2 | n | n | n | x | n | x
CCN(CC)C(=O)C1=C(C)NC(=O)NC1c1ccccc1F (centres undefined) | x | x | n | x | x | x
O=C(C[n+]1cccc2cccc(O)c21)c1ccc(F)cc1 | n | n | x | x | x | x

High-throughput results from PubChem BioAssay.
